Screening data from PubChem.
D1 agonist: agonists of human D1 dopamine receptor | P21728 | HEK293 T-REx D1 cells, calcium flux, agonist mode | activation, % at 2 µM | hit rate 1% among 360,000 | AID 504660
Target sequence (P21728 whole entry, looked up): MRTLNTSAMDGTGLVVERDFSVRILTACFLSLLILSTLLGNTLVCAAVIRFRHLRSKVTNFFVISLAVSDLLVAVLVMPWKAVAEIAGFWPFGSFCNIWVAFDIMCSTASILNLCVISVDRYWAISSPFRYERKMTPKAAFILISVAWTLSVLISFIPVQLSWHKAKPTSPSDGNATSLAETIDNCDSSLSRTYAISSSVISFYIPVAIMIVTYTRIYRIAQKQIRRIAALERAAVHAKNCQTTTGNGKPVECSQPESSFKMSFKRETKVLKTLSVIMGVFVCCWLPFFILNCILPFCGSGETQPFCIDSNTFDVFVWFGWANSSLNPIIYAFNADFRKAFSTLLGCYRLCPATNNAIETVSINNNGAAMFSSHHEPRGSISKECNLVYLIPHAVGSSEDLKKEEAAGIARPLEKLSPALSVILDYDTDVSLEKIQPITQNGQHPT
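Agonism was scored from calcium flux recorded over 180 s (1 read/s) after pintool compound addition, following a 10-cycle baseline. Cells were inducible force-coupled HEK293 TREx D1, plated overnight at 30 C and loaded with no-wash calcium dye.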
TRHR ag: activates the human TRH receptor; P34981; TRHR cells, calcium flux fluo-8, FDSS agonist mode; activation, % at 2 µM; hit rate 0.18% among 360,000
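Read-out: compound-evoked intracellular calcium rise in TRHR cells, fluo-8 dye, kinetic FDSS fluorescence at 1 s/cycle following a 10-cycle baseline. Cells cultured overnight before dye loading (30 min–1.5 h, RT).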
D1 antag: human D1 dopamine receptor antagonism; P21728; HEK293 TREx D1 cells, calcium flux, dopamine EC80; stronger effect = lower value; activity change, negative = inhibition, % at 10 µM; hit rate 3.2% among 360,000; AID 504652; in the data active = activity change below about -30%
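HEK293 T-REx cells expressing inducible, force-coupled D1 receptor; no-wash Ca dye, 30–90 min RT. Cmpd → 180 s read at 1 Hz → EC80 DA → 180 s read.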
LDHA block: blocks human lactate dehydrogenase A. activity change, % (values are at about 110 or 230 µM). AID 1347041. purified LDHA, NADH/diaphorase-resazurin fluorescence; stronger effect = lower value. hit rate 0.15% among 480,000; in the data active = activity change below about -30%
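Enzyme activity of human lactate dehydrogenase 5 (2 nM; 0.06 mM NADH, 0.2 mM pyruvate, 5 min, RT) is measured via a resazurin/diaphorase fluorescence readout of residual NADH.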
TRHR PAM: TRH receptor (human) allosteric enhancement. enhancement, % at 2 µM. TRHR cells, fluo-8 calcium fluorescence, EC20 TRH enhancement. hit rate 0.66% among 360,000. P34981; in the data active = enhancement above about 30%
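TRHR-expressing cells loaded with fluo-8 calcium dye were read kinetically (ex 480/em 530) during compound addition, then stimulated with an EC20 of TRH (10 nM final). Enhancement of the Gq-mediated intracellular calcium response was scored.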
D1 PAM: human D1 dopamine receptor positive modulation. potentiation, % at 10 µM. hit rate 0.036% among 360,000. P21728. HEK293 TREx D1 cells, calcium flux, dopamine EC20 potentiation; in the data active = potentiation above about 30%
Of the large screens only hits and unclear results are named; the others gave an inactive call. A selection: hits, their analogues and other compounds. The true share with any hit is near 3.6%. Cut-off read from the data, not from the text of the source, unless noted: active = activation above about 30%; inactive = the rest.

O=C(c1ccc(-c2ccccc2)cc1)c1ccccc1C(=O)N1CCOCC1	none
COc1cccc2cc(C(=O)N(C)C3CCN(C)CC3)c(=O)oc12	D1 antag -39
O=C(COc1cccc(Cl)c1)Nc1ccc(N2CCOCC2)cc1	D1 antag -37
O=C(c1cc(-c2ccccc2)nc2ccccc12)N1CCCC(C(F)(F)F)C1 (stereo unspecified)	none (no result: D1 agonist, TRHR ag, D1 antag, TRHR PAM, D1 PAM)
Cc1ccc(NC(=O)C(C)c2cccc(C(=O)c3ccccc3)c2)cc1O (stereo unspecified)	D1 antag -32
CN1CCN(S(=O)(=O)c2ccc(NC(=O)c3ccc(Br)s3)cc2)CC1	D1 antag -46
CCCCOc1ccc(C(=O)Nc2cc(C)c(OCC(=O)N3CCOCC3)c(C)c2)cc1	D1 antag -40
Cc1ccc(S(=O)(=O)NCCSc2nnnn2-c2cc(C)ccc2C)cc1	D1 antag -40
CCc1noc(C)c1C(=O)Oc1ccc(N(C)S(=O)(=O)c2ccc(C)cc2)cc1	none
CC(NC1CC1)c1ccc(Cl)cc1 (stereo unspecified)	none (no result: D1 agonist, TRHR ag, D1 antag, TRHR PAM, D1 PAM)
O=C(NCC(c1ccccc1)c1c[nH]c2ccccc12)c1cc[n+]([O-])cc1 (stereo unspecified)	none (no result: D1 agonist, TRHR ag, D1 antag, TRHR PAM, D1 PAM)
Cn1c(SCc2ccc(F)cc2)nc2ccc(C(=O)NCc3ccc(F)cc3)cc21	D1 antag -32
CCC(=O)N1CCN(c2ccc(NC(=O)COc3ccccc3[N+](=O)[O-])cc2)CC1	D1 agonist 31
Cc1ccc(NC2CC(=O)N(c3cccc([N+](=O)[O-])c3)C2=O)cc1 (stereo unspecified)	none
Cc1nn(-c2ccccc2)c2sc(C(=O)N3CCc4ccccc4C3)cc12	TRHR PAM 32
Cc1cccc(NC(=O)Cc2c[nH]c3ccccc23)c1C	none (no result: D1 agonist, TRHR ag, D1 antag, TRHR PAM, D1 PAM)
CCN(CCO)Cc1csc2ccccc12	D1 antag -38
Cc1ccc2nc(Br)c3c(c2c1)OC(CBr)C3 (stereo unspecified)	none
CCN(CC)S(=O)(=O)c1ccc(C(=O)NNC(=O)c2cccs2)cc1	D1 antag -42
N#C/C(=C\c1c[nH]c2ccccc12)C(=O)NC1CCCCC1	none (no result: D1 agonist, TRHR ag, D1 antag, TRHR PAM, D1 PAM)
O=C(NC1=NCCS1)c1cccc(S(=O)(=O)N2CCOCC2)c1	TRHR PAM 32
CNC(=S)NNC(=O)C(=O)NNC(=S)NC	none (no result: D1 agonist, TRHR ag, D1 antag, TRHR PAM, D1 PAM)
O=C(NCCN1CCN(Cc2ccccc2)CC1)Nc1cc(Cl)cc(Cl)c1	D1 agonist 30
CCN1CCN(CCOc2cccc(Cl)c2Cl)CC1	LDHA block -36
C[C@@H]1CN(C(=O)c2ccc(OC3CCN(S(=O)(=O)N(C)C)CC3)cc2)C[C@H](C)O1	D1 antag -30
CN1C[C@@H]2C(c3ccccc3)C3(c4cccnc4)CC2(C3)[C@H]1c1ccccc1 (stereo partly specified)	D1 antag -39
O=S(=O)(Cc1ccccc1Cl)N1CCCC1	none (no result: D1 antag)
Cc1ccc(CNC(=O)c2ccc(Cn3c(=O)c4ccccc4n(CC(=O)Nc4ccc(C)cc4)c3=O)cc2)cc1	D1 agonist 33
C=CCN(C)CC/C=C1\c2ccccc2CSc2ccccc21	none
COc1ccc(C(=O)COC(=O)C2CCN(S(=O)(=O)c3cccc4cccnc34)CC2)cc1	D1 antag -70
Cc1cccc(N2CCN(C(=O)CNC(=O)NCc3ccc(F)cc3)CC2)c1	none (no result: D1 agonist, TRHR ag, D1 antag, TRHR PAM, D1 PAM)
CCc1cccc(C)c1NC(=O)c1cc(S(=O)(=O)N(Cc2ccc(C(=O)OC)cc2)Cc2ccc(OC)c(OC)c2)ccc1F	D1 antag -38
COC(=O)N/N=C\c1c(C)nn(-c2ccccc2)c1Cl	none
Cc1ccc(S(=O)(=O)NCCSc2nnnn2-c2ccccc2)cc1	none
Cc1ccc2nc(-c3ccc(O)cc3)sc2c1	none (no result: D1 agonist, TRHR ag, D1 antag, TRHR PAM, D1 PAM)
COc1cc2oc(=O)c(CC(=O)NC3CC3)c(C)c2cc1Cl	none (no result: D1 agonist, TRHR ag, D1 antag, TRHR PAM, D1 PAM)
COc1ccc(S(=O)Cc2ccc(C(=O)NCc3cccc(OC)c3)o2)cc1 (stereo unspecified)	D1 antag -35
